# Screens: PubChem BioAssay, Buhrlage Lab, Dana-Farber Cancer Institute and Novartis Institutes for BioMedical Research (Cambridge, Mass)
# This is a sample that favours compounds with a hit; in the whole collection about 13% have one here.
# USP17 block: blocks human USP17 ubiquitin-rhodamine cleavage | AID 1645855 | purified USP17, Ub-rhodamine cleavage fluorescence, 3 h | 47,000 compounds, 6.5% hits | inhibition, % at 50 µM | A8MUK1
# Target sequence (A8MUK1 whole entry, looked up): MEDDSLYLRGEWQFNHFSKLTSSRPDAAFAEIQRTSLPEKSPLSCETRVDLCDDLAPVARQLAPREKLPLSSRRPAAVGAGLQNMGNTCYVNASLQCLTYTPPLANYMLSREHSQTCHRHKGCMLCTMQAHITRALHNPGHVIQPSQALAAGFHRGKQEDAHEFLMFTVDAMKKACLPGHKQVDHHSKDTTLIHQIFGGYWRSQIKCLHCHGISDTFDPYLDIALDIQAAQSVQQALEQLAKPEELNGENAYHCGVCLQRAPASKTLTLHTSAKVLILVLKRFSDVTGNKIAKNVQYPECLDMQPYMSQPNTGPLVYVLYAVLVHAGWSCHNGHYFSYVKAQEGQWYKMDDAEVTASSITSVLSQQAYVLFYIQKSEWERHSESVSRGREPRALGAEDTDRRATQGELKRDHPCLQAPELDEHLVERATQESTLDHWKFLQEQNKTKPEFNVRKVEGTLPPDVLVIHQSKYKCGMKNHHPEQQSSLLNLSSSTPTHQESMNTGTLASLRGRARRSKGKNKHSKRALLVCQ
# USP30 block: human USP30 deubiquitinase inhibition | Q70CQ3 | purified USP30, Ub-rhodamine cleavage fluorescence | inhibition, % at 25 µM | 47,000 compounds, 5.3% hits | AID 1645860
# USP8 inh: inhibitors of human USP8 deubiquitinase; P40818; purified USP8, Ub-rhodamine cleavage fluorescence, 30 min; inhibition, % at 20 µM; 47,000 compounds, 4.2% hits; AID 1645853
# USP10 inh: human USP10 deubiquitinase inhibition; Q14694; purified USP10, Ub-rhodamine fluorescence, 60 min; inhibition, % at 20 µM; 47,000 compounds, 1.1% hits
# USP28 block: inhibitors of human USP28 deubiquitinase; inhibition, % at 25 µM; 47,000 compounds, 3% hits; purified USP28, Ub-rhodamine cleavage fluorescence, 30 min; Q96RU2; AID 1645857
# Numbers without * were called inactive; i = inactive; . = not tested or not shown. No stated cut-off is given here; in the data, active means inhibition above about 30%; inactive means the rest.
SMILES,USP17 block,USP30 block,USP8 inh,USP10 inh,USP28 block
COc1ccc(/C=C/C(=O)N(Cc2ccc(OC)cc2)C2CCS(=O)(=O)C2)cc1 (stereo unspecified),0.8,5.3,1.2,2.3,5.6
COc1ccc(O)c(C(=O)c2cc(C#N)c(=O)n(-c3ccccc3C)c2)c1,2.9,-77.3,-20.2,-6.3,-16.2
CCCCCCCCCCCC(O)CC(=O)N[C@@H](CC(C)C)C(=O)N[C@H](CCC(=O)O)C(=O)N[C@H]1C(=O)N[C@H]([C@@H](C)CC)C(=O)NC(CC(C)C)C(=O)N[C@H](CO)C(=O)N[C@@H](CC(C)C)C(=O)N[C@@H](CC(C)C)C(=O)N[C@H](CO)C(=O)N[C@@H](C(C)C)C(=O)O[C@@H]1C (stereo partly specified),51.5*,-15.5,34.9*,35.2*,42.8*
Cc1cnc(C(=O)N2CCc3nc(C(=O)Nc4ccncc4)sc3CC2)cn1,4.7,6.0,-0.7,0.9,-0.4
Cc1nnc(C(=O)Nc2cccc(C(=O)NCCN3CCCCCC3)c2)s1,-107.2,i,-19.0,-7.8,-149.0
O=c1[nH]c(C2CCN(S(=O)(=O)c3ccc(S(=O)(=O)NC4CCCC4)cc3)CC2)nc2c1nnn2Cc1cccc(Cl)c1,23.3,58.6*,-11.7,37.4*,37.8*
COc1cc2c(c(OC)c1OC)-c1ccc(N3CCN(c4cccc(Cl)c4)CC3)c(=O)cc1[C@@H](NC(C)=O)CC2,21.6,-12.9,55.4*,-1.5,-3.1
CC(C)NC(=O)Cn1ccn2nc(-c3ccc(Cl)cc3)cc2c1=O,82.4*,46.5*,17.9,22.7,18.2
NC(=O)C1CCN(C(=O)c2ccc(Cl)c(S(=O)(=O)N3CCCCC3)c2)CC1,-0.8,3.7,-23.2,-3.1,4.2
O=S(=O)(CCN1CCN(Cc2ccccc2)CC1)c1ccc(F)cc1,-0.1,-12.6,9.7,-3.8,-4.1
COc1ccc(C2c3[nH]c4ccccc4c3C[C@@H]3C(=O)N(C4CCCCC4)CC(=O)N23)cc1 (stereo partly specified),-34.8,-134.7,-26.0,-11.8,-42.8
O=C(c1ccc(OC2CCN(Cc3ccc[nH]3)CC2)nc1)N1CCOCC1,-67.0,-15.3,0.6,0.0,-4.6
CCOC(=O)C1CCN(C(=O)c2ccc(CNS(=O)(=O)c3ccc(Cl)cc3)cc2)CC1,16.6,31.5*,9.1,-0.3,11.3
COc1ccc(-c2cn(-c3ccc(C)cc3)c(=O)n2CC(=O)Nc2cccc(F)c2)cc1,-130.2,-275.3,-254.0,-1.1,-56.3
CC(C)Cc1nc2oc3c(N(C)CCO)ncnc3c2c2c1CCC2,-1.8,90.8*,-0.3,-1.1,40.5*
O=c1ccc(S(=O)(=O)N2CCCCCC2)cn1Cc1cccc(F)c1,4.4,14.9,8.1,-0.1,3.9
C=C(C)CSc1nc(CC)nc2sc3c(c12)CC(C)(C)OC3,0.0,1.0,5.6,2.1,24.9
Cc1nc(SCC(=O)Nc2cc(Cl)ccc2C)c2oc3ccccc3c2n1,26.4,52.6*,31.6*,3.4,20.3
CC1=C(c2ccccc2)S(=O)(=O)N=C1N1CCCN(C(=O)c2c(F)cccc2F)CC1,4.5,6.4,11.2,-1.9,2.1
CCOC(=O)c1cc2c(ccn2C)n1CC(=O)NC1CC1,-134.4,i,-55.1,-5.4,-214.5
COc1ccc(-c2cc3c(=O)n(CC(=O)Nc4ccccc4Cl)ccn3n2)cc1,55.5*,6.4,-1.7,6.2,10.2
COc1ccc(NS(=O)(=O)c2ccc(N3CCCC3)c(NC(=O)/C=C/c3ccccc3)c2)cc1,36.1*,22.9,-208.8,-0.9,20.2
Cc1ccc(Cn2cc(SCC(=O)Nc3ccc(F)cc3F)c3ccccc32)cc1,31.8*,21.5,2.3,5.9,5.5
O=C(Nc1ccccc1)Nc1nccn(-c2ccc3c(c2)CCC3)c1=O,30.3*,39.0*,-6.4,7.1,8.0
CCc1nc(CN2C(=O)COc3cc(S(=O)(=O)N4CCCC4)c(Cl)cc32)no1,0.2,-1.4,-1.1,0.7,-9.3
SMILES,USP17 block,USP30 block,USP8 inh,USP10 inh,USP28 block
Cc1ccc(C2CC(=O)C3=C(C2)Nc2ccccc2N(C(=O)c2ccccc2)C3c2ccccc2)cc1 (stereo unspecified),25.9,42.5*,30.5*,9.6,23.2
O=C(Nc1ccccc1)[C@H]1C[C@@H]2CN(c3ncc(F)cn3)C[C@H]1O2,8.8,25.3,-9.5,0.7,9.0
CC(C)(C)c1cc(C(=O)N2C[C@@H]3OCC(=O)N(CCc4ccccc4)[C@H]3C2)n[nH]1,0.6,30.9*,1.3,-0.8,-0.1
Cc1nc(C2CCCN2C(=O)c2ccccn2)nc2c1CC(=O)N2CCc1ccccc1F (stereo unspecified),7.0,-319.8,61.1*,-6.7,-60.1
COc1cccc(CNC(=O)c2nc3c(s2)CCNCC3)c1,33.8*,-9.5,53.7*,-5.8,7.3
O=C(Nc1ccc(F)cc1F)N1CCN(c2cc(-c3ccncc3)[nH]n2)CC1,.,41.0*,2.7,5.0,12.7
O=C(Nc1cccc(S(=O)(=O)NC2=NCCC2)c1)c1cc(-c2ccccc2)n[nH]1,38.8*,36.8*,4.2,1.2,42.5*
COc1cc(C(C(=O)NC2CCCC2)N(CCc2cccc(C)c2)C(=O)c2ccco2)cc(OC)c1OC (stereo unspecified),1.8,3.6,19.7,5.1,-3.8
Cc1ccc(-c2nc(SCC(=O)c3c(N)n(C4CC4)c(=O)[nH]c3=O)n[nH]2)cc1,-63.7,-116.2,5.2,2.6,-39.1
Cc1cc2cc(CNC(=O)c3ccccc3C(=O)O)ccc2n1C,4.8,-89.3,56.3*,-8.1,-18.6
O=C(CC1C(=O)N(C2CCCC2)c2nc3ccccc3n21)Nc1ccccc1C(F)(F)F (stereo unspecified),34.2*,22.7,16.5,0.0,0.3
Cn1ccnc1CN1CCC(c2ccnc(Nc3cc(F)ccn3)n2)C1 (stereo unspecified),-32.6,11.9,-199.6,0.3,12.0
Cc1ccc(S(=O)(=O)c2nnn3c2nc(Nc2cccc(C)c2C)c2ccccc23)cc1,22.1,29.5,67.0*,12.6,4.2
Cc1ccc(-c2nc(-c3ccccc3)c(S(=O)(=O)CC(=O)Nc3ccc(F)c(Cl)c3)[nH]2)cc1,24.3,43.8*,6.3,24.1,18.5
COCCNC(=O)C1CCCN1C(=O)c1cccc(NC(=O)c2cccc(F)c2)c1 (stereo unspecified),3.1,-10.3,4.4,-0.5,-2.9
CCCCOC(=O)c1ccc(NC(=O)C(=O)CC(=O)c2ccc(OC)cc2)cc1,5.3,-74.6,77.3*,7.2,-26.5
O=C(CCc1ccc(Cl)cc1)N1CCCC(c2[nH]nc3nccnc23)C1 (stereo unspecified),12.2,-6.5,-223.5,-1.0,3.9
CCC(=O)Nc1cccnc1-c1ccc(C(=O)Nc2ccc3c(c2)OCO3)cc1,.,4.9,74.9*,13.1,40.0*
Cc1ccc(NC(=O)CC2C(=O)N(C3CCCC3)c3nc4ccccc4n32)cc1 (stereo unspecified),19.9,26.3,2.0,-0.3,3.8
Cc1cccc(Nc2nc3c(S(=O)(=O)c4ccc(C(C)(C)C)cc4)nnn3c3ccccc23)c1C,8.6,-16.4,23.2,-0.3,-0.8
COc1ccc(Nc2cc(C(=O)NCCCN(CC(C)C)CC(C)C)c3ccccc3n2)cc1,17.4,20.9,22.2,3.1,9.3
O=C(O)c1ccccc1C(=O)Nc1ccc(SC(C(=O)Nc2ccccc2)c2ccccc2)cc1 (stereo unspecified),63.1*,13.4,4.6,16.5,18.8
